# In PubChem BioAssay (Tox21):
# “And” between values parts separate entries of the source, which are not always exact repeats. Identical values can stand only once. Results filed as inconclusive are left out. The source made the active and inactive calls. The call rests on the fitted dose curve; in most records, active means well fitted cell-killing curve with a large enough effect in the repeat runs; inconclusive means weak or mixed curves; inactive means flat fitted curve, though single readings scatter.
# Assay: qHTS RealTime-Glo MT Cell Viability Assay in HepG2 cells - 8 hour (AID 1224873); further: nearly all actives have a fitted effect of over 55% in size
# Settings: RealTime-Glo luminescence; series mostly up to 76.8 µM; viability change, negative = cytotoxic: at the top concentration
# Text: National Center for Advancing Translational Sciences [NCATS]
# NIH Chemical Genomics Center [NCGC]
# U.S. Environmental Protection Agency [EPA]
# National Institutes of Environmental Health Sciences [NIEHS]
# National Toxicology Program [NTP]
# U.S. Food and Drug Administration [FDA]
# Measure of cell viability is critical in the cell-base assay. Analysis of cell viability is necessary for the characterization of cell responses to cytotoxic drugs and environmental stress. A RealTime-Glo MT Cell Viability Assay to monitor cell viability in real time of continues cell culture during 40 hours of compound treatment was used to screen Tox21 10K library compounds in HepG2 cells. The RealTime-Glo MT Cell Viability Assay is a nonlytic, homogeneous, bioluminescent method to measure cell viability in real time using a simple, plate-based method. The assay involves adding NanoLuc luciferase and a cell-permeant prosubstrate to cells in culture. Viable cells reduce the proprietary prosubstrate to generate a substrate for NanoLuc luciferase. This substrate diffuses from cells into the surrounding culture medium, where it is rapidly used by the NanoLuc Enzyme to produce a luminescent signal. The signal correlates with the number of viable cells, making the assay well suited for cytotoxicity studies.
# Tox21 Assay Protocol Summary:
# The mixture of HepG2 cell suspension and reagents were dispensed at 600cells/6 ul/well in 1536-well tissue culture treated black solid bottom plates using a Multidrop dispenser. After the assay plates were incubated at a 37 C/5% CO2 incubator for 5 hours, 23 nL of compounds dissolved in DMSO, positive and negative controls was transferred to the assay plate by a pintool work station. The plates were incubated at 37 C for 40 hours. The luminescence intensity were measured at 0h, 8h, 16h, 24h, 32h and 40h time points using ViewLux plate reader during compound treatment.
# On the % scale 0 is the no-effect control and ±100 the full control effect; potency means the concentration at half of the fitted maximal effect.
Compound,"viability change, negative = cytotoxic",Potency
CN1C(=O)c2ccc([N+](=O)[O-])cc2C1=O,-0.177% (inactive),–
COc1ccc(CCN2CCC(Nc3nc4ccccc4n3Cc3ccc(F)cc3)CC2)cc1,–,35.4 µM (active) and 23.9 µM (active)
O=C(OCc1ccccc1)c1ccc(O)cc1,–,inactive
CCOC(=O)C(C)C(C)=O (stereo not given),-0.68% (inactive),–
c1cc(C(c2ccc(OCC3CO3)cc2)C(c2ccc(OCC3CO3)cc2)c2ccc(OCC3CO3)cc2)ccc1OCC1CO1 (stereo not given),–,inactive
CCC[C@H](N[C@@H](C)C(=O)N1[C@H](C(=O)O)C[C@@H]2CCCC[C@@H]21)C(=O)OCC,–,inactive
C[N+]1([O-])CCOCC1,-0.189% (inactive),–
CCc1ccc(C(c2ccc(CC)cc2)C(Cl)Cl)cc1,–,inactive
CC(N)=O,4.24% [at 200 µM] (inactive),–
Cc1scc2c1N(C(=O)CN1CCN(C)CC1)c1ccccc1NC2=O,2.89% [at 35.3 µM] (inactive),–
C=CS(=O)(=O)O,2.57% (inactive),–
Cc1cccc(O)c1C,–,inactive
c1cnc2cc3c(cc2n1)C1CNCC3C1,-0.357% [at 35.3 µM] (inactive),–
C=C(C)C(=O)O,–,inactive
CC(=O)OCC1=C(C(=O)O)N2C(=O)[C@@H](NC(=O)Cc3cccs3)[C@H]2SC1,5.09% [at 35.3 µM] (inactive),–
NC(N)=Nc1nc(CSCC/C(N)=N/S(N)(=O)=O)cs1,–,inactive
c1ccc2c(c1)-c1cccc3c1c-2cc1ccccc13,–,inactive
NC12CC3CC(CC(C3)C1)C2,2.8% [at 35.3 µM] (inactive),–
COc1ccc(COC(C)=O)cc1,–,inactive
CC(C)(C)c1ccccc1,0.772% (inactive),–

Compound,"viability change, negative = cytotoxic",Potency
CCCOC(=O)c1cc(O)c(O)c(O)c1,-0.251% (inactive),–
COc1ccc(Cc2cnc(N)nc2N)cc1OC,4.29% [at 35.3 µM] (inactive),–
CC(C(O)c1ccc(O)cc1)N1CCC(Cc2ccccc2)CC1 (stereo not given),-3.3% [at 35.3 µM] (inactive),–
CCCCCCCCCCCCCC[P+](CCCC)(CCCC)CCCC,–,38.7 µM (active) and 17.4 µM (active)
C/C=C/c1ccc(OCC)c(O)c1,–,inactive
Nc1nc2ccccc2[nH]1,–,inactive
C#CC(C)(CC)OC(=O)c1ccccc1C(=O)O (stereo not given),5.3% [at 35.3 µM] (inactive),–
CC(C)CCOC(=O)c1ccc(N(C)C)cc1,-11.8% [at 35.3 µM] (inactive),–
CCCCC/C=C/CC1CC(=O)OC1=O (stereo not given),1.23% (inactive),–
Oc1c(Cl)cc(Cl)c(Cl)c1Cc1c(O)c(Cl)cc(Cl)c1Cl,0.903% [at 35.3 µM] (inactive),–
Nc1cc(S(=O)(=O)O)cc2cc(S(=O)(=O)O)cc(O)c12,-11.9% (inactive),–
c1ccc2n[nH]nc2c1,–,inactive
O,–,inactive
Cc1cc(Cc2cc(C)cc(C(C)(C)C)c2O)c(O)c(C(C)(C)C)c1,–,38.9 µM (active)
CC(C)CCOCc1ccccc1,0.438% (inactive),–
O=C(O)c1cn(-c2ccc(F)cc2)c2cc(N3CCNCC3)c(F)cc2c1=O,–,inactive
CC[C@]1(O)C[C@@H]2CN(CCc3c([nH]c4ccccc34)[C@@](C(=O)OC)(c3cc4c(cc3OC)N(C)[C@H]3[C@@](O)(C(=O)OC)[C@H](OC(C)=O)[C@]5(CC)C=CCN6CC[C@]43[C@@H]65)C2)C1,–,inactive
CCc1cc(C(C)(C)C)c(O)c(C(C)(C)C)c1,–,inactive
CCN(CC)CCOc1ccc(/C(=C(\Cl)c2ccccc2)c2ccccc2)cc1,–,31.6 µM (active)
CC(=O)O[C@]1(C(C)=O)CC[C@H]2[C@@H]3C[C@H](C)C4=CC(=O)CC[C@]4(C)[C@H]3CC[C@@]21C,-15.1% [at 35.3 µM] (inactive),–
